Test results taken from PubChem BioAssay (NCATS).
Records with an inconclusive call do not appear. Entries that show only a call come without a potency. Values without a mark were called inactive. Activity calls are given as the source filed them. Unless noted, calls follow the shape of the dose curve; as a rule, active = well fitted curve in the direction sought with a large enough effect; inconclusive = small, poorly fitted or top-dose-only effect, or another doubt; inactive = no such curve, though single readings can be large; an effect the other way counts as inactive or inconclusive.

Experiments:
[1] = Identifying Small Molecule Inhibitors of Pancreatic Cancer Stem Cells (SN12C, Adherent) (AID 1259358); settings: viability/growth inhibition; series mostly up to 46.1 µM;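 also: cell survival measured after 48 h of compound exposure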; also: potency is read from the fitted curve at half-maximal effect
Procedure, shortened: (§1)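 Cytotoxicity read by CellTiter-Glo luminescence after 48 h compound exposure at 37C; percent activity scaled between DMSO-treated cells and cell-free wells. Spheroid formats used cells pre-formed 14 days in stem cell media on hydrogel.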

[2] = Identifying Small Molecule Inhibitors of Pancreatic Cancer Stem Cells (A278, Adherent) (AID 1259361); settings: series mostly up to 46.1 µM; also: nearly all actives have a fitted effect of over 35% in size
Procedure, shortened: as §1

[3] = P-glycoprotein substrates identified in KB-8-5-11 adenocarcinoma cell line, qHTS therapeutic library screen (AID 1346987); settings: KB-8-5-11 (P-gp overexpressing) viability, CellTiter-Glo, 72 h; series mostly up to 44.5 µM; also: nearly all actives have a fitted effect of over 65% in size
Procedure, shortened: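 Compounds are pinned in dose-response onto KB-8-5-11 cells (500 cells/well, colchicine-free medium) and left 72 h at 37 degree C. CellTiter-Glo luminescence then yields AC50 values.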

[4] = Identifying Small Molecule Inhibitors of Pancreatic Cancer Stem Cells (SN12C, Spheroid) (AID 1259360); settings: Potency: SN12C spheroid viability; series mostly up to 46.1 µM; also: potency is read from the fitted curve at half-maximal effect
Procedure, shortened: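 Spheroids grown 14 days in stem cell media on hydrogel-coated nonadherent plates; 2D lines seeded directly. Compounds added after 4 h attachment, 48 h at 37C, 5% CO2; CellTiter-Glo luminescence normalized to DMSO (no inhibition) and no-cell wells (full inhibition).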

[5] = P-glycoprotein substrates identified in KB-3-1 adenocarcinoma cell line, qHTS therapeutic library screen (AID 1346986); settings: KB-3-1 parental cells viability, CellTiter-Glo, 72 h; series mostly up to 44.5 µM; also: nearly all actives have a fitted effect of over 60% in size
Procedure, shortened: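 Viability read by CellTiter-Glo after 72 h compound exposure in dose-response of KB-3-1 and KB-8-5-11 (P-gp-high) cells. Hits needed AC50 < 10 uM, >50% maximum response and curve class -1.1 to -2.4. Cherry-picks retested ± tariquidar, including pcDNA/MDR-19 HEK-293 pair.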

[6] = Natriuretic polypeptide receptor (hNpr1) antagonism - Pilot counterscreen GloSensor control cell line (AID 1347045; calls by dose curve); settings: HEK293 cGMP GloSensor cells, SNP-stimulated luminescence, 20 min; series mostly up to 38.3 µM
Procedure, shortened: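 Control counterscreen: luciferase cGMP-biosensor HEK293 cells (no Npr1) received compound for 30 min at room temperature after GloSensor substrate loading. Luminescence was measured before and 20 min after soluble guanylyl cyclase activation by 50 uM nitroprusside.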

C[C@]1(c2nc3c(C(N)=O)cccc3[nH]2)CCCN1
Potency [1]: inactive | IC50 (viability decrease) [2]: 18.7 µM (active) | Potency [3]: inactive

Cn1c(=O)c(F)c(Nc2ccc(I)cc2F)c2c(=O)n(C[C@@H](O)CO)cnc21
Potency [1]: 0.418 µM (active) | Potency [4]: 8.33 µM (active) | Potency [3]: inactive

CN([C@@H](Cc1ccc(OS(=O)(=O)c2cccc3cnccc23)cc1)C(=O)N1CCN(c2ccccc2)CC1)S(=O)(=O)c1cccc2cnccc12
Potency [1]: inactive | IC50 (viability decrease) [2]: inactive | activity change, negative = cytotoxicity [5]: -0.309% [at 5.11 µM] | activity change, negative = cytotoxicity [3]: -4.44% [at 5.11 µM]

O=C(Nc1ccc(F)c(C(F)(F)F)c1)Nc1nnc(-c2ccncc2)s1
Potency [1]: inactive | IC50 (viability decrease) [2]: 14.8 µM (active) | Potency [3]: inactive

NC(=O)c1ccc(I)c([N+](=O)[O-])c1
Potency [1]: inactive | IC50 (viability decrease) [2]: inactive | Potency [3]: inactive

Nc1ncnc2nc(-c3ccc(N4CCOCC4)nc3)cc(-c3cccc(Br)c3)c12
Potency [1]: inactive | IC50 (viability decrease) [2]: 26.4 µM (active) | Potency [5]: inactive | Potency [3]: inactive | outcome [6]: inactive

CS(=O)(=O)c1ccc(C(=O)Nc2ccc(Cl)c(-c3ccccn3)c2)c(Cl)c1
Potency [1]: inactive | Potency [4]: inactive | Potency [3]: inactive

COc1c(Cl)cc2c([nH]c3cnccc32)c1NC(=O)c1cccnc1C
Potency [1]: inactive | IC50 (viability decrease) [2]: inactive | Potency [5]: inactive | Potency [3]: inactive

O=S(=O)(N=Cc1c(O)ccc2ccccc12)c1cccs1
Potency [1]: inactive | IC50 (viability decrease) [2]: inactive | Potency [3]: inactive

NC(=O)C1CCCc2c1[nH]c1ccc(Cl)cc21 (stereo unspecified)
Potency [1]: inactive | Potency [4]: inactive | Potency [3]: inactive

CCOc1cc(C(=O)Nc2ccc(Cl)c(-c3nc4ccccc4[nH]3)c2)cc(OCC)c1OCC
Potency [1]: inactive | IC50 (viability decrease) [2]: inactive
